This is an account of results in PubChem BioAssay (EPA / NIEHS).

Inconclusive results are not listed. Calls of active or inactive are those of the source. How the source made its calls, unless noted: active means hit-call score of the fitted dose curve at least 0.9, where 1 is the maximum; inconclusive means response in the unintended direction; inactive means score below 0.9.

Experiment [1] addresses human CYP1A2, CYP1A2 (gene 1544) (UniProt P05177). Briefly: NVS_ADME_hCYP1A2: NovaScreen (NVS) CYP450-related Enzyme Activity (ADME) Assay for human CYP1A2 (AID 2283102).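 On AC50: potency for inhibition since loss of fluorescence marks reduced CYP1A2 activity.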 The method in brief:
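Fluorescence-intensity enzyme activity read-out, taken 0.5 h post-dosing, using insect-cell-derived recombinant CYP1A2 and specific fluorescent substrate. Acetonitrile served as negative control/baseline. Single-concentration duplicate screen at 10 uM, then concentration-response follow-up.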

The target in experiment [2] is human CYP2C9, CYP2C9 (gene 1559) (UniProt P11712). Briefly: NVS_ADME_hCYP2C9: NovaScreen (NVS) CYP450-related Enzyme Activity (ADME) Assay for human CYP2C9 (AID 2283108). The method in brief: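 Cell-free assay of recombinant human CYP2C9 produced in Sf9 cells, with enzyme activity read by fluorescence intensity 0.75 h after compound addition. Loss of signal versus an acetonitrile negative control indicates inhibition. Primary screen used 10 uM in duplicate; actives were retested in concentration series.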

The target in experiment [3] is Cytochrome P450 2C19 (Homo sapiens) (UniProt P33261). Briefly: NVS_ADME_hCYP2C19: NovaScreen (NVS) CYP450-related Enzyme Activity (ADME) Assay for human CYP2C19 (AID 2283113).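 On AC50: potency for inhibition seen as loss of fluorescent signal.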 The method, boiled down:
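Recombinant insect-cell-expressed enzyme, fluorescent substrate, 1 h after chemical addition, fluorescence intensity. Baseline = acetonitrile vehicle; activity scored as signal loss. Primary HTS single concentration 10 uM, duplicate; actives retested in concentration series.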

Experiment [4] concerns the target rat CYP1A2, Cyp1a2 (gene 24297) (UniProt P04799). Briefly: NVS_ADME_rCYP1A2: NovaScreen (NVS) CYP450-related Enzyme Activity (ADME) Assay for rat CYP1A2 (AID 2283115). The method, boiled down: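 Cell-free recombinant rat enzyme with fluorogenic substrate, read by fluorescence intensity 1 hour after dosing. Loss of signal versus acetonitrile negative control; primary screen at 10 uM in duplicate, actives followed in concentration series.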

Experiment [5] concerns the target rat CYP2C11, Cyp2c11 (gene 29277) (UniProt P08683). Nature of the experiment: NVS_ADME_rCYP2C11: NovaScreen (NVS) CYP450-related Enzyme Activity (ADME) Assay for rat CYP2C11 (AID 2283118). The method in brief:
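Cell-free recombinant rat enzyme with fluorescent substrate; readout 0.33 h after dosing, loss of signal versus acetonitrile control. Initial duplicate single-point at 10 uM; actives rerun in concentration series.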

A further experiment deals with rat CYP2C6, gene 293989. Briefly: NVS_ADME_rCYP2C6: NovaScreen (NVS) CYP450-related Enzyme Activity (ADME) Assay for rat CYP2C6 (AID 2283120). The method, boiled down: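 Cell-free recombinant rat CYP2C6 with fluorogenic substrate, read by fluorescence 1 h after dosing; acetonitrile as negative control. Primary screen at 10 uM in duplicate, actives then in concentration-response up to 20 uM.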

For experiment [6], the target named is rat CYP3A2, Cyp3a2 (gene 266682) (UniProt P05183). Nature of the experiment: NVS_ADME_rCYP3A2: NovaScreen (NVS) CYP450-related Enzyme Activity (ADME) Assay for rat CYP3A2 (AID 2283128). The method, boiled down: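 Cell-free rat CYP3A2 enzyme assay with fluorescent substrate, read 0.5 h after dosing. Primary duplicate screen at 10 uM; actives run in concentration-response up to 20 uM, relative to acetonitrile baseline.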

Experiment [7] concerns the target human Acetylcholinesterase (AChE), ACHE (gene 43) (UniProt P22303). Briefly: NVS_ENZ_hAChE: NovaScreen (NVS) Enzymatic Assay for human Acetylcholinesterase (AChE) (AID 2283129). The method, boiled down:
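Cell-free colorimetric enzyme-activity assay; compounds read 0.33 hour after dosing, loss of signal vs DMSO baseline. Primary screen in duplicate at 25 uM single concentration, with active compounds retested in concentration series.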

Experiment [8] deals with human CYP2C8, CYP2C8 (gene 1558) (UniProt P10632). Briefly: NVS_ADME_hCYP2C8: NovaScreen (NVS) CYP450-related Enzyme Activity (ADME) Assay for human CYP2C8 (AID 2283104; active means hit-call score of the fitted dose curve at least 0.9, where 1 is the maximum; inactive means score below 0.9). The method, boiled down: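 Recombinant human CYP2C8 with fluorogenic substrate, 0.5 h, fluorescence intensity; signal loss fitted versus acetonitrile. Screened in duplicate at 10 uM, then actives run in concentration-response up to 20 uM.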

Experiment [9] deals with human CYP2J2, CYP2J2 (gene 1573) (UniProt P51589). Nature of the experiment: NVS_ADME_hCYP2J2: NovaScreen (NVS) CYP450-related Enzyme Activity (ADME) Assay for human CYP2J2 (AID 2283106). The method, boiled down:
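Cell-free assay of recombinant CYP2J2 with a fluorogenic substrate, read 1 h after dosing; loss of signal versus acetonitrile. Primary screen at 10 uM in duplicate, then concentration-response up to 20 uM for chemicals passing threshold (e.g., 30% inhibition).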

For experiment [10], the target named is human CYP2D6, CYP2D6 (gene 1565) (UniProt P10635). Briefly: NVS_ADME_hCYP2D6: NovaScreen (NVS) CYP450-related Enzyme Activity (ADME) Assay for human CYP2D6 (AID 2283107). The method in brief: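 Fluorescence intensity read 1 h post-dosing; insect-cell-expressed recombinant protein with fluorogenic substrate, no cells. Activity is scored as signal loss relative to acetonitrile baseline, first at a single 10 uM concentration in duplicate, then as concentration series for confirmed actives.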

Experiment [11] concerns the target Cytochrome P450 3A4 (Homo sapiens) (UniProt P08684). Briefly: NVS_ADME_hCYP3A4: NovaScreen (NVS) CYP450-related Enzyme Activity (ADME) Assay for human CYP3A4 (AID 2283110). The method, boiled down: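 Cell-free assay using insect-cell-expressed human CYP3A4 with a fluorogenic substrate; fluorescence intensity was read 0.33 hour after dosing. Loss of signal relative to acetonitrile vehicle indicated inhibition. Primary single-concentration screen at 10 uM, in duplicate, then concentration series.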

The subject of another experiment is rat CYP2B1, gene 24300. Briefly: NVS_ADME_rCYP2B1: NovaScreen (NVS) CYP450-related Enzyme Activity (ADME) Assay for rat CYP2B1 (AID 2283117). The method, boiled down: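 Recombinant rat CYP2B1 with fluorogenic substrate, read at 0.75 h. Primary screen in duplicate at 10 uM; compounds meeting threshold (e.g., 30% inhibition) re-run in concentration-response up to 20 uM. Fitted against acetonitrile control.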

The target of experiment [12] is rat CYP2C12, Cyp2c12 (gene 25011) (UniProt P11510). Briefly: NVS_ADME_rCYP2C12: NovaScreen (NVS) CYP450-related Enzyme Activity (ADME) Assay for rat CYP2C12 (AID 2283119). The method in brief:
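Cell-free recombinant rat CYP2C12 activity read by fluorescence 0.5 h after dosing; loss of signal versus acetonitrile control. Primary screen in duplicate at 10 uM; actives then run in concentration-response format.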

Experiment [13] addresses rat CYP2D1, Cyp2d1 (gene 266684) (UniProt P10633). Briefly: NVS_ADME_rCYP2D1: NovaScreen (NVS) CYP450-related Enzyme Activity (ADME) Assay for rat CYP2D1 (AID 2283122). The method, boiled down: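 Cell-free fluorescence enzyme-activity assay on extracted rat CYP2D1 protein, read 0.75 h after dosing. Primary screen in duplicate at 10 uM; qualifying chemicals then run in concentration-response to 20 uM max, loss-of-signal versus acetonitrile baseline.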

Chain of human CYP2D6, CYP2D6 (gene 1565) (P10635 whole entry, looked up): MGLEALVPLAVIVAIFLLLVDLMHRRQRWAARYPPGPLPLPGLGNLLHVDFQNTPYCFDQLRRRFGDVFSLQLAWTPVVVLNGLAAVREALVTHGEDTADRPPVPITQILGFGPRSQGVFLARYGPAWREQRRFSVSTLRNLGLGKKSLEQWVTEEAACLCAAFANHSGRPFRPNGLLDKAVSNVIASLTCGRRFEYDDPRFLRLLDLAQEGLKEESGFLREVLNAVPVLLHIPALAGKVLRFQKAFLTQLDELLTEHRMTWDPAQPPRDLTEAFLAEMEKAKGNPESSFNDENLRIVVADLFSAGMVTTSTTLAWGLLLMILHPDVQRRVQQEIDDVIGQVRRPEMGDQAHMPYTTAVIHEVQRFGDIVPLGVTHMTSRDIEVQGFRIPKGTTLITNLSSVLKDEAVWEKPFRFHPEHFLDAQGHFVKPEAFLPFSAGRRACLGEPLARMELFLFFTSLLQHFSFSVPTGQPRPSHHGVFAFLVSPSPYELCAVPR
Chain of human CYP2C9, CYP2C9 (gene 1559) (P11712 whole entry, looked up): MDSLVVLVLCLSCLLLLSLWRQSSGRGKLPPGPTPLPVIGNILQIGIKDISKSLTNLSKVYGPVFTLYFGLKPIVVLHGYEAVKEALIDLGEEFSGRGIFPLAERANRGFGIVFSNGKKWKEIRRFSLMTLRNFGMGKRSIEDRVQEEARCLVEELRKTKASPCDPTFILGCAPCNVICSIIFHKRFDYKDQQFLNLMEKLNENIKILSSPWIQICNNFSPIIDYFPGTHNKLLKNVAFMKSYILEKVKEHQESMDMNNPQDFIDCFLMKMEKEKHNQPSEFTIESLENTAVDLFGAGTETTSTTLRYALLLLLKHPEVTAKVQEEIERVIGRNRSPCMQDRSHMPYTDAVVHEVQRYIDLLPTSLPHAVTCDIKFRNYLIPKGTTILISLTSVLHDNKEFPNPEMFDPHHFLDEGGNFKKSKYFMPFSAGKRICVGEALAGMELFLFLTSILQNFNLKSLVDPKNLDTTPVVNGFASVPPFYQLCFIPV
Chain of rat CYP2D1, Cyp2d1 (gene 266684) (P10633 whole entry, looked up): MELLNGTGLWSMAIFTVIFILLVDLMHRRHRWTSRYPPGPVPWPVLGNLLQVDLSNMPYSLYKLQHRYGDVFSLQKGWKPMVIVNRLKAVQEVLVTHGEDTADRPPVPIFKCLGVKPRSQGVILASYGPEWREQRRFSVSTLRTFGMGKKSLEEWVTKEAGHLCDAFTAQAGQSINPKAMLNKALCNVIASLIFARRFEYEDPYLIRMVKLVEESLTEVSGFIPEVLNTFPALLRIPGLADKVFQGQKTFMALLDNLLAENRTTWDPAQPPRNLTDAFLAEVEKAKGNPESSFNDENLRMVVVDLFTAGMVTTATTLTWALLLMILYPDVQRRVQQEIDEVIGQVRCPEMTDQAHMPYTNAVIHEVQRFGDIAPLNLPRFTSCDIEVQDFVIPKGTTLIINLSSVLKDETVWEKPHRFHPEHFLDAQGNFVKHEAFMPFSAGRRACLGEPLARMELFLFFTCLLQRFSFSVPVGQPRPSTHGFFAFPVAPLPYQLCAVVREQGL
Chain of human CYP1A2, CYP1A2 (gene 1544) (P05177 whole entry, looked up): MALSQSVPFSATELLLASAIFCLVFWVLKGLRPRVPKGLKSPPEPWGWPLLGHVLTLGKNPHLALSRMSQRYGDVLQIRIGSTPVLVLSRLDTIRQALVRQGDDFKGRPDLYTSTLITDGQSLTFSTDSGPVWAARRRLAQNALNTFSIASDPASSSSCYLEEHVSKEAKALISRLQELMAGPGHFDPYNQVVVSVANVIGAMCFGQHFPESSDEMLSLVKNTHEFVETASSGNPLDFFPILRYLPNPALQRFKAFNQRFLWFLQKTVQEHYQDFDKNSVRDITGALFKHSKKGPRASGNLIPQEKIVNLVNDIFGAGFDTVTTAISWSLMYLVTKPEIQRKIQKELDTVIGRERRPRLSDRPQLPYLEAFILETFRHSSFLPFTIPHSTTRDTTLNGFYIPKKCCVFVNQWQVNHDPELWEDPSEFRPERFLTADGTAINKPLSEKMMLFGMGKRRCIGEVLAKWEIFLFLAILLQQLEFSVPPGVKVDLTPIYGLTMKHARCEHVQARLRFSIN
Chain of human CYP2J2, CYP2J2 (gene 1573) (P51589 whole entry, looked up): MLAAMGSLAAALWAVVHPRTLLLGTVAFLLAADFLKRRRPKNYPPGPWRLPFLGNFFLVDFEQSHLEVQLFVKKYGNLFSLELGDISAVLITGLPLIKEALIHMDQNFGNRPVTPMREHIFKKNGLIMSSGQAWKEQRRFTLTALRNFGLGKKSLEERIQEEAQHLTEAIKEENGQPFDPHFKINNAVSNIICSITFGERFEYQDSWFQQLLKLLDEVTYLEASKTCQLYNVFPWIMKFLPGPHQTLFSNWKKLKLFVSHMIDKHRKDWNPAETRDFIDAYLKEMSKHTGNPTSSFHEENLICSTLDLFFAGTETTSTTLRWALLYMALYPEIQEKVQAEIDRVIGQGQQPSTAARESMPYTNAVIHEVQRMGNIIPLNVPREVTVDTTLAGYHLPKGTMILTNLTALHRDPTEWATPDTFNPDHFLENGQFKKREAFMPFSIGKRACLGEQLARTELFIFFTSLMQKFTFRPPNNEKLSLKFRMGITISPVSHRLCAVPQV
Chain of rat CYP2C11, Cyp2c11 (gene 29277) (P08683 whole entry, looked up): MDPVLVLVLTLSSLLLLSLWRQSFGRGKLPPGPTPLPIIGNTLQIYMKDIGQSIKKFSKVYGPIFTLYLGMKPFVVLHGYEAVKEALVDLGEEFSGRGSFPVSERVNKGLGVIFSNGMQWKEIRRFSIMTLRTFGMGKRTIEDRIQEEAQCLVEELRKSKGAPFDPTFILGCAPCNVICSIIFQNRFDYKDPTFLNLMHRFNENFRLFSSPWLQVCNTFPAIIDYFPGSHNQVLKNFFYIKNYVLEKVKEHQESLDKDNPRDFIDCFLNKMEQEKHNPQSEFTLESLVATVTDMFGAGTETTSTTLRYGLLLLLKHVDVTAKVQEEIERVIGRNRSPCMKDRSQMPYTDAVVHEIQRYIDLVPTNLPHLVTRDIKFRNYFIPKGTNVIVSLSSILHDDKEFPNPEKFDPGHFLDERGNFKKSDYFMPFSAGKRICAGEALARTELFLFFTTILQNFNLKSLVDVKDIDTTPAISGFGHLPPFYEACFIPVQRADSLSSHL
Chain of human CYP2C8, CYP2C8 (gene 1558) (P10632 whole entry, looked up): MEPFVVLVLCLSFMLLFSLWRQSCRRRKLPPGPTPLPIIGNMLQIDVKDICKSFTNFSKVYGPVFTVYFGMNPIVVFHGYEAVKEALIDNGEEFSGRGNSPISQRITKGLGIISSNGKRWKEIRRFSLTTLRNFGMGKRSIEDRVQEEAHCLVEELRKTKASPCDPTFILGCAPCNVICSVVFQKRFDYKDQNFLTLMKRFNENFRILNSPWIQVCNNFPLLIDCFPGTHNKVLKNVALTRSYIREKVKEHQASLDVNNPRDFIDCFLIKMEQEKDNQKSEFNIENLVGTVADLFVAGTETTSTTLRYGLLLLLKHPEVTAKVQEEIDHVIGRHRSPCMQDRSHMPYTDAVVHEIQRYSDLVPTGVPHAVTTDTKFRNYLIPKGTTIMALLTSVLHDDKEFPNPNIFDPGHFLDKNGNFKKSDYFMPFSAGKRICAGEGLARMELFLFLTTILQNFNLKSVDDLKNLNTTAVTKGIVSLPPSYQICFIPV
Chain of rat CYP2C12, Cyp2c12 (gene 25011) (P11510 whole entry, looked up): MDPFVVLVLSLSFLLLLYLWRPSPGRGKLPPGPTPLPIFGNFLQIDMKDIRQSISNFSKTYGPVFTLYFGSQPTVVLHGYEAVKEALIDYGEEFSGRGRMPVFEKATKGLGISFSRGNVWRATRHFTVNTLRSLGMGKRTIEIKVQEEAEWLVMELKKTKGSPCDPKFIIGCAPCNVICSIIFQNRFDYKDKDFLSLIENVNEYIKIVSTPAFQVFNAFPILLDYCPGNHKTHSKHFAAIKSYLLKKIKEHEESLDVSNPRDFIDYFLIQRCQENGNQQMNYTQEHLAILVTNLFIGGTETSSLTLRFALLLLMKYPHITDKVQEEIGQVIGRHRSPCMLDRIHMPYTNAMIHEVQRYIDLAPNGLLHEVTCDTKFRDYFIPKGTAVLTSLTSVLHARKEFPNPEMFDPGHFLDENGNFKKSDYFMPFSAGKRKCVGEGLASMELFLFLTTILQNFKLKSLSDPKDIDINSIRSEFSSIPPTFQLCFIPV
Chain of rat CYP3A2, Cyp3a2 (gene 266682) (P05183 whole entry, looked up): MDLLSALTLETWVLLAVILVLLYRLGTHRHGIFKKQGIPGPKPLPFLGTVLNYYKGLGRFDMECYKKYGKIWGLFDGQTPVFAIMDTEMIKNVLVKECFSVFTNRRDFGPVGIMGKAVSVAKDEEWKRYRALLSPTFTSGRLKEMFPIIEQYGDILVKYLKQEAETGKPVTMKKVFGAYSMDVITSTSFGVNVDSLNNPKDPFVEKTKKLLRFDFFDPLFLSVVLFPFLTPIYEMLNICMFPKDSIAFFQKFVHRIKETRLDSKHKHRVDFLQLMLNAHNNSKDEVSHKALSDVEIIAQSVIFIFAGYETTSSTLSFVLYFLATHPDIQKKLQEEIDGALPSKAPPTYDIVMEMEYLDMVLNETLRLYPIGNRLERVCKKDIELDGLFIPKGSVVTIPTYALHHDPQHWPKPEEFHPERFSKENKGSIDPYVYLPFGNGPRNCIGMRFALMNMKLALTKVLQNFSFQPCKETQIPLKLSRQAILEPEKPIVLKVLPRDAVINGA
Chain of Cytochrome P450 3A4 (Homo sapiens) (P08684 whole entry, looked up): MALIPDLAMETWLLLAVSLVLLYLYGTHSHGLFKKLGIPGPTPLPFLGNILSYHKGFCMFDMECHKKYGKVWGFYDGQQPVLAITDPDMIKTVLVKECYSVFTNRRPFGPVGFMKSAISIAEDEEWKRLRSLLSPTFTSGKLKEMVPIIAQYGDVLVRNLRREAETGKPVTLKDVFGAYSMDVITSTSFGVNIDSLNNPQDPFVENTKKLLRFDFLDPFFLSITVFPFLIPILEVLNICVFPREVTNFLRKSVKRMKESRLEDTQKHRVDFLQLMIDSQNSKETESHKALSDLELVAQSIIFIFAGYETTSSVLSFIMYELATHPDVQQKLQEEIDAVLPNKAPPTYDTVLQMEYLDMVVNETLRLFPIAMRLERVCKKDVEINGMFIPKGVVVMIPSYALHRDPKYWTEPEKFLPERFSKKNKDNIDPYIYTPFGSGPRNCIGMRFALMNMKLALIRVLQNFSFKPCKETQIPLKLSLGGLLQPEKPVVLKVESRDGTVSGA

With `CCCSP(=O)(OCC)Oc1ccc(Br)cc1Cl` (centres undefined), the AC50 was 5190 nM (active) in experiment [1]; 7090 nM (active) in experiment [2]; 10000 nM (active) in experiment [3]; 226 nM (active) in experiment [5]; 8280 nM (active) in the experiment with rat CYP2C6, gene 293989; 7400 nM (active) in [6]. Besides, the AC50 in [7] was 7930 nM (active). The compound was called inactive in experiment [4].

With `CCCOCC(=Nc1ccc(Cl)cc1C(F)(F)F)n1ccnc1`, the half-maximal activity concentration (AC50) in [1] is 7010 nM (active); in experiment [8], 3770 nM (active); in experiment [9], 101 nM (active); in [10], 6700 nM (active); in [2] it was 4360 nM (active); in experiment [11], 522 nM (active). Further, the AC50 is 160 nM (active) in experiment [3]; 279 nM (active) with rat CYP2B1, gene 24300; 798 nM (active) in experiment [5]; 2460 nM (active) in experiment [12]; 976 nM (active) in the experiment with rat CYP2C6, gene 293989; 6880 nM (active) in experiment [13]. Besides, the AC50 in [6] is 1700 nM (active). Besides, the outcome in [4] was inactive.

For `Nc1c(Cl)cc([N+](=O)[O-])cc1Cl`, the AC50 in [1] was 2280 nM (active). Further, the outcome was “inactive” in experiment [10]; “inactive” in experiment [3]; “inactive” in the experiment on rat CYP2B1, gene 24300.

For the compound `CCOC(=O)CC(SP(=O)(OC)OC)C(=O)OCC` (centres undefined), the outcome in [1] is “inactive”; in experiment [8], “inactive”; in experiment [11], “inactive”; with rat CYP2B1, gene 24300, “inactive”; in experiment [6], “inactive”; in experiment [7] it was “inactive”. In addition, the AC50 in [2] was 1980 nM (active); in [3], 9390 nM (active); in experiment [5] it was 8370 nM (active); in the experiment on rat CYP2C6, gene 293989, 5320 nM (active).

For `CCOP(=S)(OCC)Oc1ccc2c(C)c(Cl)c(=O)oc2c1`, the AC50 in [1] was 1170 nM (active); in experiment [9], 64.6 nM (active); in [2], 798 nM (active); in experiment [3], 428 nM (active); with rat CYP2B1, gene 24300, 914 nM (active); in experiment [5], 1200 nM (active). In addition, the AC50 in experiment [12] was 799 nM (active); with rat CYP2C6, gene 293989, 452 nM (active); in experiment [13], 854 nM (active); in [6] it was 830 nM (active). Moreover, the outcome in experiment [8] was inactive.

On to `CN(C)C(=O)Nc1cccc(C(F)(F)F)c1`, for which the AC50 in experiment [1] is 5300 nM (active).

As to `O=[N+]([O-])c1cc(C(F)(F)F)c(Cl)c([N+](=O)[O-])c1Nc1ncc(C(F)(F)F)cc1Cl`, the compound was classed as inactive in [1] and in [12]. The AC50 in experiment [2] is 1840 nM (active); in [3] it was 1390 nM (active); in [5] it was 2910 nM (active).

As to `C[Si](Cn1cncn1)(c1ccc(F)cc1)c1ccc(F)cc1`, the result in experiment [9] was inactive. The AC50 was 1040 nM (active) in [2]; 36.6 nM (active) in experiment [3]; 37.1 nM (active) with rat CYP2B1, gene 24300; 250 nM (active) in [5]; 4130 nM (active) in [12]; 519 nM (active) in the experiment with rat CYP2C6, gene 293989. In addition, the figures for the AC50 in [13] and in experiment [6] were 4300 nM (active) and 1070 nM (active), respectively.

Consider `CSc1nnc(C(C)(C)C)c(=O)n1N`, for which the result in experiment [10] and in experiment [3] was inactive.

Broadly, the AC50 is the concentration at which the activity in the assay is half-maximal.
